# Assay results taken from PubChem BioAssay AID1159580 (chemical genetic matrix, 2015).
# Screen size: about 5,500 compounds; about 2,000 (36%) were called active. Roughly 18% stayed inconclusive and do not appear here. The list shows a part of the results. Values without a mark were called inactive. Cut-off read from the data, not from the text of the source: active = normalized growth mostly below about 0.91 (no sharp cut-off); inconclusive = no clear call, values can overlap the other calls; inactive = mostly above about 0.92.
# Test: chemical genetic growth profiling, strain panel (AID 1159580);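 note: tested at 20 µM; growth read once vehicle control cultures reached saturation at 30 °C; 1 = growth at the plate median or of vehicle wells; lower values mean less growth of the strain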
# Details: S. cerevisiae deletion strains, growth OD
# [1] = locus YAR019C, strain CDC15, hits give low values
# [2] = locus YBL105C, strain PKC1, hits give low values
# [3] = locus YBR135W, strain CKS1, hits give low values
# [4] = locus YBR136W, strain MEC1, hits give low values
# [5] = locus YBR160W, strain CDC28, hits give low values
# [6] = locus YDL017W, strain CDC7, hits give low values
# [7] = locus YDL028C, strain MPS1, hits give low values
# [8] = locus YDL101C, strain DUN1, hits give low values
# [9] = locus YDL108W, strain KIN28, hits give low values
# [10] = locus YDL132W, strain cdc53, hits give low values
# [11] = locus YDL214C, strain PRR2, hits give low values
# [12] = locus YDR052C, strain DBF4, hits give low values
# [13] = locus YDR054C, strain cdc34, hits give low values
# [14] = locus YDR226W, strain ADK1, hits give low values
# [15] = locus YDR477W, strain SNF1, hits give low values
# [16] = locus YER123W, strain YCK3, hits give low values
# [17] = locus YER133W, strain GLC7, hits give low values
# [18] = locus YFL009W, strain cdc4, hits give low values
# [19] = locus YFL029C, strain CAK1, hits give low values
# [20] = locus YFR003C, strain YPI1, hits give low values
# [21] = locus YFR019W, strain FAB1, hits give low values
# [22] = locus YFR028C, strain CDC14, hits give low values
# [23] = locus YGR040W, strain KSS1, hits give low values
# [24] = locus YGR052W, strain FMP48, hits give low values
# [25] = locus YGR092W, strain DBF2, hits give low values
# [26] = locus YHR030C, strain SLT2, hits give low values
# [27] = locus YHR079C, strain IRE1, hits give low values
# [28] = locus YHR082C, strain KSP1, hits give low values
# [29] = locus YHR205W, strain SCH9, hits give low values
# [30] = locus YIL147C, strain SLN1, hits give low values
# [31] = locus YJL095W, strain BCK1, hits give low values
# [32] = locus YJL128C, strain PBS2, hits give low values
# [33] = locus YJL157C, strain FAR1, hits give low values
# [34] = locus YJR016C, strain ILV3, hits give low values
# [35] = locus YJR066W, strain TOR1 (second series), hits give low values
# [36] = locus YJR066W, strain TOR1, hits give low values
# [37] = locus YKL048C, strain ELM1, hits give low values
# [38] = locus YKL067W, strain YNK1, hits give low values
# [39] = locus YKL101W, strain HSL1, hits give low values
# [40] = locus YKL193C, strain SDS22, hits give low values
# [41] = locus YKL203C, strain TOR2, hits give low values
# [42] = locus YLR113W, strain HOG1, hits give low values
# [43] = locus YLR133W, strain CKI1, hits give low values
# [44] = locus YLR403W, strain SFP1, hits give low values
# [45] = locus YML070W, strain DAK1, hits give low values
# [46] = locus YMR001C, strain CDC5, hits give low values
# [47] = locus YMR205C, strain PFK2 (second series), hits give low values
# [48] = locus YMR277W, strain FCP1, hits give low values
# [49] = locus YNL006W, strain LST8, hits give low values
# [50] = locus YNL020C, strain ARK1, hits give low values
# [51] = locus YNL161W, strain CBK1, hits give low values
# [52] = locus YNL183C, strain NPR1, hits give low values
# [53] = locus YNL207W, strain RIO2, hits give low values
# [54] = locus YNL222W, strain SSU72, hits give low values
# [55] = locus YNL307C, strain MCK1 (second series), hits give low values
# [56] = locus YOL078W, strain AVO1, hits give low values
# [57] = locus YOL136C, strain PFK27, hits give low values
# [58] = locus YOR061W, strain CKA2, hits give low values
# [59] = locus YOR119C, strain RIO1, hits give low values
# [60] = locus YOR231W, strain MKK1, hits give low values
# [61] = locus YOR329C, strain SCD5, hits give low values
# [62] = locus YPL031C, strain PHO85, hits give low values
# [63] = locus YPL153C, strain RAD53, hits give low values
# [64] = locus YPL204W, strain HRR25, hits give low values
# [65] = locus YPL209C, strain IPL1, hits give low values
# [66] = locus YPL256C, strain CLN2, hits give low values
# [67] = locus YPR025C, strain CCL1, hits give low values
# [68] = locus YPR106W, strain ISR1, hits give low values
# [69] = locus YPR111W, strain DBF20, hits give low values
# [70] = strain NNK1, hits give low values
# [71] = strain TSCII, hits give low values
smiles,measurement,setting,value
O=C(CSCc1csc2ccccc12)Nc1ccc(F)c(Cl)c1,normalized growth,[1],0.978
same,normalized growth,[2],0.977
same,normalized growth,[3],0.973
same,normalized growth,[4],0.981
same,normalized growth,[5],0.974
same,normalized growth,[6],0.98
same,normalized growth,[7],0.982
same,normalized growth,[8],0.999
same,normalized growth,[9],0.973
same,normalized growth,[10],0.982
same,normalized growth,[11],0.885
same,normalized growth,[12],0.99
same,normalized growth,[13],0.97
same,normalized growth,[14],0.986
same,normalized growth,[15],0.909
same,normalized growth,[16],0.884
same,normalized growth,[17],0.921
same,normalized growth,[18],0.978
same,normalized growth,[19],0.975
same,normalized growth,[20],0.978
same,normalized growth,[21],0.93
same,normalized growth,[22],0.975
same,normalized growth,[23],0.917
same,normalized growth,[24],0.925
same,normalized growth,[25],0.878
same,normalized growth,[26],0.821 (active)
same,normalized growth,[27],0.858
same,normalized growth,[28],0.896
same,normalized growth,[29],0.845
same,normalized growth,[30],0.984
same,normalized growth,[31],0.877
same,normalized growth,[32],0.946
same,normalized growth,[33],0.875
same,normalized growth,[34],0.972
same,normalized growth,[35],0.893
same,normalized growth,[36],0.889
same,normalized growth,[37],0.952
same,normalized growth,[38],0.897
same,normalized growth,[39],0.89
same,normalized growth,[40],0.977
same,normalized growth,[41],0.96
same,normalized growth,[42],0.68 (active)
same,normalized growth,[43],0.899
same,normalized growth,[44],0.889
same,normalized growth,[45],0.849
same,normalized growth,[46],0.977
same,normalized growth,[47],0.904
same,normalized growth,[48],0.978
same,normalized growth,[49],0.978
same,normalized growth,[50],0.887
same,normalized growth,[51],0.977
same,normalized growth,[52],0.879
same,normalized growth,[53],0.974
same,normalized growth,[54],0.966
same,normalized growth,[55],0.877
same,normalized growth,[56],0.979
same,normalized growth,[57],0.843
same,normalized growth,[58],0.895
same,normalized growth,[59],0.965
same,normalized growth,[60],0.814
same,normalized growth,[61],0.982
same,normalized growth,[62],0.906
same,normalized growth,[63],0.897
same,normalized growth,[64],0.907
same,normalized growth,[65],0.973
same,normalized growth,[66],0.754 (active)
same,normalized growth,[67],0.975
same,normalized growth,[68],0.961
same,normalized growth,[69],0.952
same,normalized growth,[70],0.956
same,normalized growth,[71],0.977
O=C(Nc1ccc(Cl)cc1)SCc1c(Cl)cccc1Cl,normalized growth,[1],0.985
same,normalized growth,[2],0.976
same,normalized growth,[3],0.984
same,normalized growth,[4],0.967
same,normalized growth,[5],0.988
same,normalized growth,[6],0.976
same,normalized growth,[7],0.987
same,normalized growth,[8],0.974
same,normalized growth,[9],0.959
same,normalized growth,[10],0.999
same,normalized growth,[11],0.786
same,normalized growth,[12],0.974
same,normalized growth,[13],0.953
same,normalized growth,[14],0.969
same,normalized growth,[15],0.83
same,normalized growth,[16],0.659
same,normalized growth,[17],0.834
same,normalized growth,[18],1
same,normalized growth,[19],0.975
same,normalized growth,[20],0.972
same,normalized growth,[21],0.747 (active)
same,normalized growth,[22],0.988
same,normalized growth,[23],0.808
same,normalized growth,[24],0.765
same,normalized growth,[25],0.763
same,normalized growth,[26],0.793 (active)
same,normalized growth,[27],0.748
same,normalized growth,[28],0.787
same,normalized growth,[29],0.919
same,normalized growth,[30],0.973
same,normalized growth,[31],0.745
same,normalized growth,[32],0.92
same,normalized growth,[33],0.76
same,normalized growth,[34],0.995
same,normalized growth,[35],0.746
same,normalized growth,[36],0.788
same,normalized growth,[37],0.891
same,normalized growth,[38],0.8
same,normalized growth,[39],0.83
same,normalized growth,[40],0.973
same,normalized growth,[41],0.891
same,normalized growth,[42],0.728 (active)
same,normalized growth,[43],0.816
same,normalized growth,[44],0.897
same,normalized growth,[45],0.783
same,normalized growth,[46],0.971
same,normalized growth,[47],0.836
same,normalized growth,[48],0.975
same,normalized growth,[49],0.989
same,normalized growth,[50],0.771
same,normalized growth,[51],0.974
same,normalized growth,[52],0.821
same,normalized growth,[53],0.955
same,normalized growth,[54],0.979
same,normalized growth,[55],0.721
same,normalized growth,[56],0.977
same,normalized growth,[57],0.761
same,normalized growth,[58],0.756
same,normalized growth,[59],0.905
same,normalized growth,[60],0.831
same,normalized growth,[61],0.979
same,normalized growth,[62],0.778
same,normalized growth,[63],0.798
same,normalized growth,[64],0.813
same,normalized growth,[65],0.972
same,normalized growth,[66],0.811 (active)
same,normalized growth,[67],0.988
same,normalized growth,[68],0.963
same,normalized growth,[69],0.961
same,normalized growth,[70],0.954
same,normalized growth,[71],0.978
